# Assay results taken from PubChem BioAssay (EPA / NIEHS).
# Calls of active or inactive are those of the source. How the source made its calls: active means hit-call score of the fitted dose curve at least 0.9, where 1 is the maximum; inactive means score below 0.9.
# Columns and labels:
# [1] = target: Bile acid receptor (Homo sapiens) (UniProt Q96RI1); assay: ATG_IR1_CIS: Attagene CIS-FACTORIAL HepG2 Assay for human Nuclear Receptor Subfamily 1 Group H Member 4 (NR1H4), IR1 submotif (AID 2282946); settings: IR1 reporter transcription, actives raise or lower the signal
# Sequence of Bile acid receptor (Homo sapiens) (Q96RI1 whole entry, looked up, the tested form may be a part): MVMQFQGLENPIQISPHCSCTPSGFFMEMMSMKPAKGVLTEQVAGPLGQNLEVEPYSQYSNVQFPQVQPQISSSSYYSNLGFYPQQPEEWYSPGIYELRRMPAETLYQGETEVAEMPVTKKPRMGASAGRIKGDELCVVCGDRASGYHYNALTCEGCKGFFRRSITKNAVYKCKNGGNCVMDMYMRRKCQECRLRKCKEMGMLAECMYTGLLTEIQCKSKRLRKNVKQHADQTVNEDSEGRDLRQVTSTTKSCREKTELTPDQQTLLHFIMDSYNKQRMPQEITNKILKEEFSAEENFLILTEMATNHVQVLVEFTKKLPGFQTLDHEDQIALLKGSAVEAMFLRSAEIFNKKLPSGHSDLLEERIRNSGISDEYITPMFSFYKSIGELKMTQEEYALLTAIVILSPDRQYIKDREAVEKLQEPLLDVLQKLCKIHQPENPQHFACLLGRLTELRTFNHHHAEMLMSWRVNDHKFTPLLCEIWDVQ
# Summary of the method: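 Cells (human HepG2) carry transiently transfected cis-promoter reporter transcription units. Compounds are incubated 24 h, total RNA is reverse-transcribed and amplified, and labelled fragments are resolved by capillary electrophoresis. Curves use DMSO as baseline.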
# [2] = ATG_GRE_CIS: Attagene CIS-FACTORIAL HepG2 Assay for human Glucocorticoid Response Elements (GRE) (AID 2282947); settings: HepG2 GRE cis-reporter, Attagene multiplex mRNA; actives raise or lower the signal
# Summary of the method: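 Assay uses human hepatoma HepG2 cells transfected with cis-promoter reporter units, exposed 24 h. mRNA from reporters detected by RT-PCR plus capillary electrophoresis; DMSO serves as negative control and baseline.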
# [3] = ATG_ISRE_CIS: Attagene CIS-FACTORIAL HepG2 Assay for human Interferon Regulatory Factor 1 (IRF1) binding to an Interferon-Stimulated Response Element (ISRE) (AID 2282948); settings: HepG2 ISRE cis-reporter (Attagene), mRNA transcription readout; actives raise or lower the signal
# Summary of the method: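 Transiently transfected HepG2 cells carrying cis-element reporter units, dosed 24 hours. Reporter mRNA quantified by RT-PCR, fluorescent primer extension, HpaI digestion and capillary electrophoresis. Bidirectional fitting relative to DMSO.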
# [4] = ATG_M_06_CIS: Attagene CIS-FACTORIAL HepG2 Assay for M06 Transcription Factor (Internal Marker) (AID 2282950); settings: HepG2 Attagene CIS-FACTORIAL M06 internal marker reporter; actives raise or lower the signal
# Summary of the method: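 HepG2 liver cells, 24 h exposure. Reporter transcripts from transfected cis-element constructs quantified by RT-PCR/capillary electrophoresis fluorescence. Bidirectional curve fit against DMSO.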
# [5] = target: Hypoxia-inducible factor 1-alpha (Homo sapiens) (UniProt Q16665); assay: ATG_HIF1a_CIS: Attagene CIS-FACTORIAL HepG2 Assay for human Hypoxia Inducible Factor 1 (HIF1A) (AID 2282951); settings: HepG2 Attagene cis-factorial HIF1a reporter transcription; actives raise or lower the signal
# Sequence of Hypoxia-inducible factor 1-alpha (Homo sapiens) (Q16665 whole entry, looked up): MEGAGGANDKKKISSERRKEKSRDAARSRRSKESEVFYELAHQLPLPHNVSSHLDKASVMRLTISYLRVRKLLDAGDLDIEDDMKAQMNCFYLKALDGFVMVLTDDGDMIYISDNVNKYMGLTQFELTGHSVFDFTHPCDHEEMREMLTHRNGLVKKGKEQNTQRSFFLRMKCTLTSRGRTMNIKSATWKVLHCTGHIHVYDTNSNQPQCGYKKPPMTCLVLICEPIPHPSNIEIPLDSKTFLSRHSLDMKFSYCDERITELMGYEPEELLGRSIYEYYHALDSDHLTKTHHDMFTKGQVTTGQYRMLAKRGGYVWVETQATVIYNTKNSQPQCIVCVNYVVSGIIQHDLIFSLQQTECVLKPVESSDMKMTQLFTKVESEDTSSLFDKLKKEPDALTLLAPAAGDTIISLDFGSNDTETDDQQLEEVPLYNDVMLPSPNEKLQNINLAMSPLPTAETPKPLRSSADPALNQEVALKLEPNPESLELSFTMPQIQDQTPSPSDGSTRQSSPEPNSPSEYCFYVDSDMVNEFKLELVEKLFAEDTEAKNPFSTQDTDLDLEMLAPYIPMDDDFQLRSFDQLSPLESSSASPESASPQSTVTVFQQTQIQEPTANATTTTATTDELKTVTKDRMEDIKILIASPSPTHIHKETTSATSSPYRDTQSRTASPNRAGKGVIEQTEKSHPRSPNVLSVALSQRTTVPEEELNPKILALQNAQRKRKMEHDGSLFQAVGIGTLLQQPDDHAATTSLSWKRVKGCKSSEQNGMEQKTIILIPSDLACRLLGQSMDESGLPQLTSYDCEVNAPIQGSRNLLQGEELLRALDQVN
# Summary of the method: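 In this multiplexed cell assay, HepG2 cells bearing transfected cis reporters are dosed for 24 h and reporter mRNA is read by RT-PCR plus capillary electrophoresis; signal increases and decreases are both scored against DMSO.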
# [6] = target: Hepatocyte nuclear factor 6 (Homo sapiens) (UniProt Q9UBC0); assay: ATG_HNF6_CIS: Attagene CIS-FACTORIAL HepG2 Assay for human Hepatocyte Nuclear Factor 6 (HNF6) (AID 2282952); settings: HepG2 Attagene cis-factorial HNF6 reporter transcription; actives raise or lower the signal
# Sequence of Hepatocyte nuclear factor 6 (Homo sapiens) (Q9UBC0 whole entry, looked up): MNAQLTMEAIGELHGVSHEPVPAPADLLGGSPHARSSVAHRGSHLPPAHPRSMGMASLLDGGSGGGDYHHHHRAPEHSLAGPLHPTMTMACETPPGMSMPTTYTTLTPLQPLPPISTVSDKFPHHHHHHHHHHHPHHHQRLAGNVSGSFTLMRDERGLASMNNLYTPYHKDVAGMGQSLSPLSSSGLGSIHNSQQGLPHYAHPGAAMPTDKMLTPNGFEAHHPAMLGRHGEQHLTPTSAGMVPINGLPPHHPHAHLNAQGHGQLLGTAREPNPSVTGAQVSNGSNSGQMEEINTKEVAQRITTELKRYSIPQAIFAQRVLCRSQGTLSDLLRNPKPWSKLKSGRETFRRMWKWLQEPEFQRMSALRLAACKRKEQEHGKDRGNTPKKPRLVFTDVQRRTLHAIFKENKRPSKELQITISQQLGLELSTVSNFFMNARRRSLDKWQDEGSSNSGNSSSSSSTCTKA
# Summary of the method: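 Multiplexed mRNA reporter assay in transfected HepG2; 24 h dosing; RT-PCR plus capillary electrophoresis fluorescence; DMSO-referenced bidirectional curve fitting.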
# [7] = target: Heat shock factor protein 1 (Homo sapiens) (UniProt Q00613); assay: ATG_HSE_CIS: Attagene CIS-FACTORIAL HepG2 Assay for human Heat Shock Transcription Factor 1 (HSE) (AID 2282953); settings: HepG2 HSE cis-reporter, Attagene RNA transcription; actives raise or lower the signal
# Sequence of Heat shock factor protein 1 (Homo sapiens) (Q00613 whole entry, looked up, the tested form may be a part): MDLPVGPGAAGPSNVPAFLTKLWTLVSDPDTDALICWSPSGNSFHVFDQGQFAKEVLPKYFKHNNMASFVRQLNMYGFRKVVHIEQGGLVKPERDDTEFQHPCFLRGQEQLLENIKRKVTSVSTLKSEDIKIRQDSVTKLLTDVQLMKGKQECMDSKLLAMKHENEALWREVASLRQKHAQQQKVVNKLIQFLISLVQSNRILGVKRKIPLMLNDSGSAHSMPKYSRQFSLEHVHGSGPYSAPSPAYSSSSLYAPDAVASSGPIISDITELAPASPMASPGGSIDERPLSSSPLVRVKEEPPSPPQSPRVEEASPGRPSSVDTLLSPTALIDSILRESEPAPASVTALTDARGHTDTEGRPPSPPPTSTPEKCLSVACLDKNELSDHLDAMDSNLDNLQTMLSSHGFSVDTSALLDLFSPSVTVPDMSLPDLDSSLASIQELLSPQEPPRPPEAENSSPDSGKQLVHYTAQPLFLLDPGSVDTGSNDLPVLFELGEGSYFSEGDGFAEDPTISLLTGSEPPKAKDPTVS
# Summary of the method: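 Endogenous transcription factor activity captured via cis-promoter reporter units transfected into HepG2; treatment lasted 24 h. Fluorescence intensity of reporter fragments analysed with bidirectional curve fitting, DMSO baseline.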
# [8] = ATG_MRE_CIS: Attagene CIS-FACTORIAL HepG2 Assay for human Metal Responsive Element (MRE) (AID 2282954); settings: HepG2 MRE cis-reporter transcription, Attagene multiplex; actives raise or lower the signal
# Summary of the method: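 After a 24 h chemical exposure, transiently transfected HepG2 cells yield RNA whose reporter sequences are amplified, FAM-labelled and sized by capillary electrophoresis. Curves are fitted bidirectionally relative to DMSO.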
# [9] = ATG_PBREM_CIS: Attagene CIS-FACTORIAL HepG2 Assay for human Phenobarbital-responsive Enhancer Module (PBREM) (AID 2282955); settings: HepG2 PBREM cis-reporter, Attagene multiplexed transcription; actives raise or lower the signal
# Summary of the method: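 After a 24 h incubation with test chemical, transfected HepG2 cells yield total RNA; reporter-specific RT-PCR products are fluorescently labelled, HpaI-digested and resolved by capillary electrophoresis against ROX size standards.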
# [10] = target: Paired box protein Pax-6 (Homo sapiens) (UniProt P26367); assay: ATG_Pax6_CIS: Attagene CIS-FACTORIAL HepG2 Assay for human Paired Box 6 (PAX6) (AID 2282956); settings: HepG2 CIS-FACTORIAL PAX6 reporter transcription, RNA readout; actives raise or lower the signal
# Sequence of Paired box protein Pax-6 (Homo sapiens) (P26367 whole entry, looked up): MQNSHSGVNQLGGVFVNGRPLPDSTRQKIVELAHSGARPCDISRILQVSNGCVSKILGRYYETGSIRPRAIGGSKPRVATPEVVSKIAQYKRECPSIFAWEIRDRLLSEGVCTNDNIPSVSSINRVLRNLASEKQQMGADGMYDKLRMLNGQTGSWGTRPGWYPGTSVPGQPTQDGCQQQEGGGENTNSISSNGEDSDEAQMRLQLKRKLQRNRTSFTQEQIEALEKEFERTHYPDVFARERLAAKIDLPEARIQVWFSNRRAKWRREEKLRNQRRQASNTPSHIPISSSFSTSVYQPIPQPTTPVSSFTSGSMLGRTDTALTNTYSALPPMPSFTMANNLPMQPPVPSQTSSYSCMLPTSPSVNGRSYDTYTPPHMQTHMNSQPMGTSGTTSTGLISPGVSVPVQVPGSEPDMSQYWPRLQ
# Summary of the method: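 HepG2 cells transiently transfected with cis-promoter-driven multiplexed reporter units sensing endogenous transcription factor activity; 24 h chemical exposure. Reporter mRNA quantified by RT-PCR, 6-FAM labelling, HpaI digestion and capillary electrophoresis; bidirectional fit versus DMSO baseline.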
# [11] = ATG_PXRE_CIS: Attagene CIS-FACTORIAL HepG2 Assay for human Pregnane X Receptor Element (PXRE) (AID 2282957); settings: HepG2 Attagene CIS-FACTORIAL PXRE reporter, mRNA; actives raise or lower the signal
# Summary of the method: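 Cells: HepG2, transiently transfected reporter units under cis promoter control. Exposure: 24 h. Detection: reporter mRNA via RT-PCR/CE fluorescence; bidirectional fitting, DMSO-referenced.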
# [12] = ATG_PPRE_CIS: Attagene CIS-FACTORIAL HepG2 Assay for human Peroxisome Proliferator-activated Response Element (PPRE) (AID 2282958); settings: HepG2 PPRE cis-element reporter, Attagene transcription factor profiling; actives raise or lower the signal
# Summary of the method: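 Multiplexed reporter transcription units under cis-regulatory promoters were transfected into HepG2 cells to capture endogenous factor activity. A 24 h incubation preceded RNA isolation and fluorescent RT-PCR fragment analysis.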
# [13] = ATG_RORE_CIS: Attagene CIS-FACTORIAL HepG2 Assay for human RAR-related Orphan Receptor Element (RORE) (AID 2282959); settings: HepG2 Attagene cis-factorial RORE reporter, mRNA; actives raise or lower the signal
# Summary of the method: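 Fluorescence intensity of reporter-specific cDNA fragments, separated by capillary electrophoresis, gives the signal. Source: HepG2 liver cells transiently transfected with cis-element reporters and exposed 24 h; DMSO-normalized bidirectional fit.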
# [14] = ATG_Sox_CIS: Attagene CIS-FACTORIAL HepG2 Assay for human SRY-box transcription factor (SOX) (AID 2282960); settings: HepG2 Attagene cis-factorial SOX reporter, mRNA; actives raise or lower the signal
# Summary of the method: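 After 24 h of chemical treatment, transfected HepG2 reporter cells are lysed for total RNA. Transcript levels come from RT-PCR with labelled primer extension and capillary electrophoresis, analysed bidirectionally versus DMSO.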
# [15] = target: Transcription factor Sp1 (Homo sapiens) (UniProt P08047); assay: ATG_Sp1_CIS: Attagene CIS-FACTORIAL HepG2 Assay for human Specificity Protein 1 (Sp1) (AID 2282961); settings: HepG2 Sp1 cis-reporter transcription, actives raise or lower the signal
# Sequence of Transcription factor Sp1 (Homo sapiens) (P08047 whole entry, looked up): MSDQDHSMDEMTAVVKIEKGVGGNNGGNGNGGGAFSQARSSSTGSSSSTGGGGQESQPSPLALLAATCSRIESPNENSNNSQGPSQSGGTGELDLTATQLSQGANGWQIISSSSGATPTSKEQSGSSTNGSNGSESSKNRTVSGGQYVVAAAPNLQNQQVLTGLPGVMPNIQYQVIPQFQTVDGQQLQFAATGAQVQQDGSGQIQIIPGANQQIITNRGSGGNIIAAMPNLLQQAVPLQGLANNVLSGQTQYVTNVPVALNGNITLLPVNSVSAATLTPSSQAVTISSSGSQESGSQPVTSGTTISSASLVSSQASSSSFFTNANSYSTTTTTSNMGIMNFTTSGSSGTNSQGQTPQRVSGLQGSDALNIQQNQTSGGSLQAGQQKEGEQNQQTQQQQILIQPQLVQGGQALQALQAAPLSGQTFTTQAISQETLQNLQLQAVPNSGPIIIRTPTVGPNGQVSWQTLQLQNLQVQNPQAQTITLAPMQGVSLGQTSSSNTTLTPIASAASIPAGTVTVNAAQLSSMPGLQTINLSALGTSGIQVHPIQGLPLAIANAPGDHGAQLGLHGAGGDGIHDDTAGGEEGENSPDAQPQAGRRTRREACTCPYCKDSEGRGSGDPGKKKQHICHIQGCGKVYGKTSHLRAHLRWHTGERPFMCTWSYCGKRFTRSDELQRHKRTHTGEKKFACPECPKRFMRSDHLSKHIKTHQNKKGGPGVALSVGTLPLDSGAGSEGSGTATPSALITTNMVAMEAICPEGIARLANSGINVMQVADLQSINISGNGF
# Summary of the method: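 Sp1-driven reporter mRNA, read as capillary electrophoresis fluorescence after RT-PCR, in transiently transfected HepG2 cells dosed for 24 h; signal change in either direction relative to DMSO.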
# [16] = ATG_SREBP_CIS: Attagene CIS-FACTORIAL HepG2 Assay for human Sterol Regulatory Element Binding (SREBP) (AID 2282962); settings: HepG2 Attagene cis-factorial SREBP reporter, mRNA; actives raise or lower the signal
# Summary of the method: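 HepG2 cells transiently transfected with multiplexed cis-promoter reporter units sensing endogenous transcription factors; reporter mRNA measured 24 h after dosing by RT-PCR, 6-FAM labeling, HpaI digestion and capillary electrophoresis. Bidirectional fit versus DMSO.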
# [17] = target: Signal transducer and activator of transcription 3 (Homo sapiens) (UniProt P40763); assay: ATG_STAT3_CIS: Attagene CIS-FACTORIAL HepG2 Assay for human Signal Transducer and Activator of Transcription 3 (STAT3) (AID 2282963); settings: HepG2, Attagene cis-factorial STAT3 reporter transcription; actives raise or lower the signal
# Sequence of Signal transducer and activator of transcription 3 (Homo sapiens) (P40763 whole entry, looked up): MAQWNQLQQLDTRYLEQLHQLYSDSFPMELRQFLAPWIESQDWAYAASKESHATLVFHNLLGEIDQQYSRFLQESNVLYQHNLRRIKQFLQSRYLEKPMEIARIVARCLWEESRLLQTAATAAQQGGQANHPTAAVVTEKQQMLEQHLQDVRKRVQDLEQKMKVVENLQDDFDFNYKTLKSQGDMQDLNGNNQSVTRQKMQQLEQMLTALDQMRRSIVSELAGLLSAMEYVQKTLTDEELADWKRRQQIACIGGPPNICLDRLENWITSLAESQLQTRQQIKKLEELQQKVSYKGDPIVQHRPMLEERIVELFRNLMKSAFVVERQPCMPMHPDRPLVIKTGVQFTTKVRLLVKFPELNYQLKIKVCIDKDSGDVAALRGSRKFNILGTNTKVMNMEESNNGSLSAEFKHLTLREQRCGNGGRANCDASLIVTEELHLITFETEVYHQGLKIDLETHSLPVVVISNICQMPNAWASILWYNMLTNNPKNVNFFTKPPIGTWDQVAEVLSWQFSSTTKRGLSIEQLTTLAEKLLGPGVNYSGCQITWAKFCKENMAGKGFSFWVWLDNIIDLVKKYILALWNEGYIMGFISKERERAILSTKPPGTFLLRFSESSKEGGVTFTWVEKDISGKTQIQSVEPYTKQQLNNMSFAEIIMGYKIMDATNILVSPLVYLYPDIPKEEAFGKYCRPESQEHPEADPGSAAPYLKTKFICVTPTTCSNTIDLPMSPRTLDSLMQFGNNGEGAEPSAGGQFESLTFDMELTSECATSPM
# Summary of the method: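 After a 24 h compound incubation, total RNA from MRTU-transfected HepG2 cells was converted to cDNA and reporter sequences PCR-amplified, labelled and profiled by capillary electrophoresis. Gain and loss of signal were referenced to DMSO.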
# [18] = ATG_TA_CIS: Attagene CIS-FACTORIAL HepG2 Assay for human TA Basal Promoter (AID 2282964); settings: HepG2 Attagene CIS-factorial TA basal promoter reporter; actives raise or lower the signal
# Summary of the method: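 Fluorescence from labelled RT-PCR reporter fragments, separated by capillary electrophoresis, gives the signal. Cells: HepG2 transiently carrying multiple reporter units, 24 h chemical dosing. Gain or loss relative to DMSO.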
# [19] = ATG_TCF_b_cat_CIS: Attagene CIS-FACTORIAL HepG2 Assay for human T-Cell-Factor with beta-catenin (TCF/b-cat) (AID 2282965); settings: HepG2 TCF/beta-catenin cis-reporter transcription, actives raise or lower the signal
# Summary of the method: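 Endogenous transcription factor activity is captured through cis-promoter reporter constructs transiently introduced into human HepG2 liver cells. Induced reporter mRNA is measured after 24 h and fitted bidirectionally relative to DMSO.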
# [20] = ATG_M_32_CIS: Attagene CIS-FACTORIAL HepG2 Assay for M32 Transcription Factor (Internal Marker) (AID 2282949); settings: HepG2 Attagene cis-factorial M32 reporter, mRNA; actives raise or lower the signal;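 further: background control marker of the multiplexed CIS panel rather than a real target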
# Summary of the method: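 Internal background marker read-out: RT-PCR/capillary electrophoresis fluorescence of reporter transcripts from transiently transfected HepG2 cells after 24 h chemical exposure. Activity fitted bidirectionally relative to DMSO negative control.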
smiles,measurement,setting,value
COC(C(=O)O)c1ccccc1 (stereo unspecified),outcome,[1],inactive
same,outcome,[2],inactive
same,outcome,[3],inactive
same,outcome,[4],inactive
same,outcome,[5],inactive
same,outcome,[6],inactive
same,outcome,[7],inactive
same,outcome,[8],inactive
same,outcome,[9],inactive
same,outcome,[10],inactive
same,outcome,[11],inactive
same,outcome,[12],inactive
same,outcome,[13],inactive
same,outcome,[14],inactive
same,outcome,[15],inactive
same,outcome,[16],inactive
same,outcome,[17],inactive
same,outcome,[18],inactive
same,outcome,[19],inactive
CNC(=O)Oc1ccc2c(c1)[C@]1(C)CCN(C)[C@@H]1N2C,outcome,[1],inactive
same,outcome,[2],inactive
same,outcome,[3],inactive
same,outcome,[20],inactive
same,outcome,[4],inactive
same,outcome,[6],inactive
same,outcome,[7],inactive
same,outcome,[8],inactive
same,outcome,[9],inactive
same,outcome,[10],inactive
same,AC50,[11],38 µM (active)
same,outcome,[12],inactive
same,outcome,[13],inactive
same,outcome,[14],inactive
same,outcome,[15],inactive
same,outcome,[17],inactive
same,outcome,[18],inactive
same,outcome,[19],inactive
CC1CCC(C(C)(C)O)CC1 (stereo unspecified),outcome,[1],inactive
same,outcome,[2],inactive
same,outcome,[3],inactive
same,outcome,[4],inactive
same,outcome,[5],inactive
same,outcome,[6],inactive
same,outcome,[7],inactive
same,outcome,[8],inactive
same,outcome,[9],inactive
same,outcome,[10],inactive
same,outcome,[11],inactive
same,outcome,[12],inactive
same,outcome,[13],inactive
same,outcome,[14],inactive
same,outcome,[15],inactive
same,outcome,[16],inactive
same,outcome,[17],inactive
same,outcome,[18],inactive
same,outcome,[19],inactive
CCCC(C)C=O (stereo unspecified),outcome,[1],inactive
same,outcome,[2],inactive
same,outcome,[3],inactive
same,outcome,[20],inactive
same,outcome,[4],inactive
same,outcome,[7],inactive
same,outcome,[8],inactive
same,outcome,[9],inactive
same,outcome,[10],inactive
same,outcome,[11],inactive
same,outcome,[12],inactive
same,outcome,[13],inactive
same,outcome,[14],inactive
same,outcome,[15],inactive
same,outcome,[16],inactive
same,outcome,[17],inactive
same,outcome,[18],inactive
same,outcome,[19],inactive
CN(C)CCOCCN(C)C,outcome,[1],inactive
same,outcome,[2],inactive
same,outcome,[3],inactive
same,outcome,[20],inactive
same,outcome,[4],inactive
same,outcome,[5],inactive
same,outcome,[7],inactive
same,outcome,[8],inactive
same,outcome,[9],inactive
same,outcome,[10],inactive
same,outcome,[11],inactive
same,outcome,[12],inactive
same,outcome,[13],inactive
same,outcome,[14],inactive
same,outcome,[15],inactive
same,outcome,[16],inactive
same,outcome,[17],inactive
same,outcome,[18],inactive
same,outcome,[19],inactive
Nc1cc([N+](=O)[O-])ccc1Cl,outcome,[1],inactive
same,outcome,[2],inactive
same,outcome,[20],inactive
same,outcome,[4],inactive
same,outcome,[5],inactive
same,outcome,[6],inactive
same,outcome,[7],inactive
same,outcome,[8],inactive
same,outcome,[9],inactive
same,outcome,[10],inactive
same,outcome,[11],inactive
same,outcome,[12],inactive
same,outcome,[13],inactive
same,outcome,[14],inactive
same,outcome,[15],inactive
same,outcome,[16],inactive
same,outcome,[17],inactive
same,outcome,[18],inactive
same,outcome,[19],inactive
CC(=O)OCCC(C)CC(C)(C)C (stereo unspecified),outcome,[1],inactive
same,outcome,[2],inactive
same,outcome,[3],inactive
same,outcome,[20],inactive
same,outcome,[4],inactive
same,outcome,[5],inactive
same,outcome,[7],inactive
same,outcome,[8],inactive
same,outcome,[9],inactive
same,outcome,[10],inactive
same,outcome,[11],inactive
same,outcome,[12],inactive
same,outcome,[13],inactive
same,outcome,[14],inactive
same,outcome,[15],inactive
same,outcome,[16],inactive
same,outcome,[17],inactive
same,outcome,[18],inactive
same,outcome,[19],inactive
